PfHsp90 set2: reduces growth (ATP signal) of yeast expressing P. falciparum Hsp90; S. cerevisiae expressing PfHsp90, BacTiter-Glo ATP, 48 h; yeast lacking PDR1 and PDR3 efflux regulators; inhibition, % at 9.4 µM; 310,000 tested, 0.32% active;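 active means every replicate shows inhibition above about 80%, whatever the replicate mean, limit read from the data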
tim23-1 inh: tim23-1 yeast growth inhibition | inhibition, % at 20 µM | S. cerevisiae tim23-1 growth, BacTiter-Glo luminescence, 24 h | AID 463212 | 330,000 tested, 1.3% active;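 active means growth inhibition of the mutant yeast at or above 50%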;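 further: temperature-sensitive mutant grown at 25 °C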
tim10-1 inh: inhibits growth of tim10-1 mutant yeast; S. cerevisiae tim10-1 ts strain growth, BacTiter-Glo, 24 h; inhibition, % at 20 µM; 330,000 tested, 2.2% active; AID 463190;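 active means inhibition of at least 40%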;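 further: mutant grown at 25 °C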
NLRP3 yeast inh: blocks the NALP3 inflammasome reconstituted in yeast | Yeast reconstituted NLRP3/ASC/caspase-1, beta-gal luminescence, 24 h | inhibition, % at 10 µM | 330,000 tested, 0.39% active | AID 2825;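 active means inhibition of 50% or more; inactive means inhibition below 50%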
TIM10 inh: growth inhibitors of TIM10 yeast strain; S. cerevisiae TIM10 strain growth, BacTiter-Glo luminescence, 24 h; inhibition, % at 10 µM; 330,000 tested, 1.4% active;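 active means inhibition of 40% or more at the single tested concentration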;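 further: wild-type TIM10 isogenic control strain grown at permissive 25 °C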
SKKanGAS inh: SKKanGAS growth inhibition; 300,000 tested, 1.3% active; inhibition, % at 7.5 µM; S. pyogenes SKKanGAS, kanamycin growth, BacTiter-Glo, 6 h; AID 1662;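 active means mean replicate score, as percent of positive control median, at least 50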;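 further: strain carries kanamycin resistance gene driven by streptokinase promoter and grows in 40 µg/ml kanamycin; loss of luminescence reflects streptokinase promoter inhibition or plain growth inhibition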
TIM10 conf: TIM10 yeast growth inhibition, confirmed | shares compounds with TIM10 inh | S. cerevisiae tim10 strain growth, BacTiter-Glo luminescence, 24 h | inhibition, % at 10 µM | 4,600 tested, 63% active | AID 463215;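 active means inhibition of yeast growth at or above a set limit in either of two replicates at 10 µM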; further: this counterscreen used the strain with wild-type TIM10
A number is an active result; . = inactive; / = no result given. An excerpt weighted towards active compounds, which were near 4.5% of everything screened.

SMILES | PfHsp90 set2 | tim23-1 inh | tim10-1 inh | NLRP3 yeast inh | TIM10 inh | SKKanGAS inh | TIM10 conf
N/C(=N\OC(=O)c1ccco1)c1cccc([N+](=O)[O-])c1 | . | . | . | . | . | . | /
O=C(Nc1ccc2c(c1)OCO2)c1ccc(Br)s1 | . | . | . | . | . | . | /
CCN(CC)C(=O)Oc1ccc2c(=O)c(-c3ccc(OC)cc3)c(C)oc2c1 | / | . | . | . | 45.1 | . | .
COc1ccc(-c2nn(CCC#N)cc2C=C(C#N)C#N)cc1 | . | . | . | . | . | . | /
Cc1cc(Cl)ccc1OCC(=O)OCC(=O)NC1CCS(=O)(=O)C1 (configuration not stated) | . | . | . | . | . | / | /
O=C(Cc1cccs1)N1CCN=C1SCc1ccccc1F | . | . | . | . | . | . | /
CC(CN1CCCCC1)OC(=O)c1cccc(F)c1 (configuration not stated) | . | . | . | . | 97 | . | .
O=C(Nc1ccc(Cc2ccncc2)cc1)c1ccc(Br)o1 | . | . | . | . | 44 | . | 36
Cc1nc(SCC(=O)N2CCCC2=O)nc(C)c1C | . | . | . | . | . | / | /
CCN(C(=O)COC(=O)c1ccc(=O)n(Cc2ccccc2)n1)C1CCCCC1 | / | . | . | . | . | / | /
CCOC(=O)CN1C=C(c2ccc3ccccc3n2)C(C[N+](=O)[O-])c2ccccc21 (configuration not stated) | . | . | . | . | 57 | . | 62
O=C(C1CCCCC1)N1CCC(c2nc3c(nnn3Cc3ccccc3Cl)c(=O)[nH]2)CC1 | . | / | / | / | / | / | /
CCn1c(CNc2cccc(Cl)c2)nnc1SCc1ccccc1 | . | . | . | . | 41 | . | 49
Cc1cc(C)n2nc(SC(C)C(=O)Nc3ccccc3F)nc2n1 (configuration not stated) | . | . | . | . | . | / | /
O=C(OCc1ccccc1)N1CCC2CC1c1c(-c3ccc(C(F)(F)F)cc3)cccc12 (configuration not stated) | . | / | / | / | / | / | /
COc1ccc(-n2cnc3scc(-c4ccc(OC)c(OC)c4)c3c2=O)cc1 | . | . | . | . | 40 | . | .
COc1cc(C(=S)N2CCN(c3cccc(Cl)c3)CC2)ccc1O | . | . | . | . | 41 | . | 46
c1ccc(-c2csc(Nc3cccnc3)n2)cc1 | . | . | . | . | 42 | . | .
O=c1oc(-c2ccccc2)nc2sc3c(c12)CCC3 | . | . | . | . | 42 | . | .
CCN(CC)c1ccc(-n2c(C)c(C(C)=O)c(C(C)=O)c2C)cc1 | / | . | . | . | 43.6 | . | .
CCNc1ccc(Br)cc(C(=O)/C=C/c2ccc(Cl)cc2)c1=O | . | . | . | . | . | . | /
CCOc1cc(/C=C2/C(=O)ON=C2C)ccc1OCc1ccc(F)cc1 | . | . | . | . | 43 | . | .
Cn1c(N2CCOCC2)nc2c1c(=O)n(Cc1ccc(Cl)cc1)c(=O)n2C | . | . | . | . | . | . | /
Cc1ccc2nc(N3CCN(Cc4ccc(F)cc4)C3=O)c(C)cc2c1 | . | . | . | . | 46 | . | 60
COc1cc(C(=S)N2CCOCC2)ccc1OC(=O)c1ccc([N+](=O)[O-])cc1[N+](=O)[O-] | . | . | . | . | 44 | . | 37
SMILES | PfHsp90 set2 | tim23-1 inh | tim10-1 inh | NLRP3 yeast inh | TIM10 inh | SKKanGAS inh | TIM10 conf
O=C(N/N=C/c1ccccn1)c1cc(-c2ccc3ccccc3c2)n[nH]1 | . | . | . | . | 60 | . | .
CC(=O)Nc1ccc(NC(=O)CCCCCN2C(=O)c3ccccc3C2=O)cc1 | . | . | . | . | . | . | /
CC1CCCCN1C(=O)c1ccc(CS(=O)(=O)Cc2ccccc2)cc1 (configuration not stated) | . | . | . | . | . | . | /
O=[N+]([O-])c1ccc2ccn(C3OCC(O)C(O)C3O)c2c1 (configuration not stated) | . | . | . | . | . | / | /
CCN(CC)C(=O)Oc1ccc2c(=O)c(-c3ccc(OC)cc3)coc2c1 | . | . | . | . | . | . | /
N#C/C(=C\c1ccc(N2CCOCC2)o1)c1ccccc1 | . | . | . | . | . | . | /
CCN(CC(=O)Nc1ccc(Br)cc1F)CC(=O)NC1CCS(=O)(=O)C1 (configuration not stated) | . | . | . | . | . | / | /
O=C(Nc1cccc(-c2csc(-c3ccccc3)n2)c1)c1cccs1 | . | . | . | . | 41 | . | 32
Cc1cccc(S(=O)(=O)c2c(N)n(/N=C/c3ccccc3)c3nc4ccccc4nc23)c1 | / | . | . | . | . | . | /
CN1CCN(C(=O)/C(=C/c2cn(S(=O)(=O)N(C)C)c3ccccc23)NC(=O)c2ccccc2F)CC1 | . | . | . | . | . | . | /
CCOC(=O)c1sc(=NC(=O)c2ccc(C)cc2)n(C)c1C | / | . | . | . | 42 | . | .
O=C(NC1=NCCS1)c1cc(-c2cccc(Br)c2)nc2ccccc12 | . | . | . | . | 43 | . | .
O=C(/C=C/c1ccc(Br)cc1)c1ccc(NC(=O)c2ccco2)cc1 | . | . | . | . | 41 | . | .
Cn1cnc(S(=O)(=O)Nc2ccc(OC(F)F)cc2)c1 | . | . | . | . | . | . | /
COC(=O)c1cc(S(=O)(=O)Nc2cccc(C)c2C)cn1C | . | . | . | . | 84 | . | .
COc1ccccc1C1CC(c2ccccc2)=NN1C(=S)Nc1ccccc1 (configuration not stated) | . | . | . | . | 41 | . | .
O=C(c1cc(-c2cccs2)on1)N1CCN(C(c2ccccc2)c2ccccc2)CC1 | . | . | . | . | 50 | . | 31
CCc1ccc(C(=O)NNc2ccc(Cl)cc2)cc1 | . | . | . | . | 53 | . | 53
O=C(NCc1ccc(Cl)cc1)c1ccc(Br)o1 | . | . | . | . | 68 | . | .
COc1ccc(CCNC(=O)C(C)SCC(=O)Nc2ccc(F)cc2)cc1 (configuration not stated) | . | . | . | . | . | / | /
COc1ccc(C(C(=O)NC(C)(C)C)N(CCc2ccc(OC)c(OC)c2)C(=O)CCC(=O)Nc2cc(C)on2)cc1 (configuration not stated) | . | . | . | . | . | . | /
CC1CCCCC1NC(=O)CN1C(=O)NC(C)(c2cc(F)ccc2F)C1=O (configuration not stated) | . | . | . | . | . | / | /
O=C(N/N=C/c1ccc2c(c1)OCO2)c1ccc2c(c1)OCO2 | . | . | . | . | . | . | /
CCN(CC(=O)Nc1ccccc1OC)C(=O)c1ccc2[nH]c3c(c2c1)CC(C)CC3 (configuration not stated) | / | . | . | . | . | / | /
O=C(Nc1cccc(S(=O)(=O)N2CCCCC2)c1)c1ccc([N+](=O)[O-])o1 | . | . | . | . | 46 | . | .
Cc1cc(C(=O)Nc2ccon2)ccc1[N+](=O)[O-] | / | . | . | . | . | . | /
Cc1ccc(C(c2nnnn2C2CCCC2)N2CCN(c3nc4ccccc4s3)CC2)cc1 (configuration not stated) | . | . | . | . | 56 | . | .

Bioassay records deposited in PubChem BioAssay by several laboratories.
